# PMC6602471
# Target: RUNX1 (Homo sapiens, UniProt Q01196 1-453)
# Test: custom PBM; custom protein-binding microarray; buffer, salt, pH and temperature not stated; high values mean tight binding
# Details: dsDNA, one strand shown
# Sequence of RUNX1 (Q01196 whole entry): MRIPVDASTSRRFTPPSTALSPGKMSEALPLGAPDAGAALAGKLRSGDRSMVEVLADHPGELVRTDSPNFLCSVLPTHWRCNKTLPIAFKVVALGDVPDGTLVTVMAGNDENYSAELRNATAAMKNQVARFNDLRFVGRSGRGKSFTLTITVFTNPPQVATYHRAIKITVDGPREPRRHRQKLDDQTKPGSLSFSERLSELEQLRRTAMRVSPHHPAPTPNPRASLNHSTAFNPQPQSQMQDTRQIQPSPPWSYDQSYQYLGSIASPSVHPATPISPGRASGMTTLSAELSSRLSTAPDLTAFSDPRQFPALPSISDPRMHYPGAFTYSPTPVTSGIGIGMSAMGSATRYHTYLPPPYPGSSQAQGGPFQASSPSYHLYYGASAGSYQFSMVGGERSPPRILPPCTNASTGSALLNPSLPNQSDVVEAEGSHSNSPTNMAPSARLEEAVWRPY
row,Sequence,binding signal
1,CGCGCACTCTGTGGGTGCGCACATACGCACACATACACATACACACATACACATACGCAC,10.9 log fluorescence intensity
2,GCGCACATTTCCGGTAAATCATACACGCACACATACACATACACACATACACATACGCAC,11 log fluorescence intensity
3,GCATACGACTGACGTCAGCCACATACGCACACATACACATACACACATACACATACGCAC,11 log fluorescence intensity
4,GCATACGGCTGACGGCAGCCACATACGCACACATACACATACACACATACACATACGCAC,10.9 log fluorescence intensity
5,GCATACGGCTGACGTGAGCCACATACGCACACATACACATACACACATACACATACGCAC,10.9 log fluorescence intensity
6,CGCGCACTCTGTGGATGCGCACATACGCACACATACACATACACACATACACATACGCAC,10.9 log fluorescence intensity
7,GCGCACATTTGCCGTAAATCATACACGCACACATACACATACACACATACACATACGCAC,10.9 log fluorescence intensity
8,GCATACGGCTGCCGTCAGCCACATACGCACACATACACATACACACATACACATACGCAC,11 log fluorescence intensity
9,GCGCACATTTCCCGCAAATCATACACGCACACATACACATACACACATACACATACGCAC,11.1 log fluorescence intensity
10,GCATACGGCTGACGTCAGCCACATACGCACACATACACATACACACATACACATACGCAC,11 log fluorescence intensity
11,GCATACGGCTGACATCAGCCACATACGCACACATACACATACACACATACACATACGCAC,10.9 log fluorescence intensity
12,GCGCACATATCCCGTAAATCATACACGCACACATACACATACACACATACACATACGCAC,10.9 log fluorescence intensity
13,GCGCACATTTCCAGTAAATCATACACGCACACATACACATACACACATACACATACGCAC,10.9 log fluorescence intensity
14,CGCGCACTCTGTGGTTTCGCACATACGCACACATACACATACACACATACACATACGCAC,12.3 log fluorescence intensity
15,CGCGCACTCTGTGGTTGCGCACATACGCACACATACACATACACACATACACATACGCAC,11.7 log fluorescence intensity
16,GCATACGGTTGACGTCAGCCACATACGCACACATACACATACACACATACACATACGCAC,11 log fluorescence intensity
17,GCATACGTCTGACGTCAGCCACATACGCACACATACACATACACACATACACATACGCAC,11 log fluorescence intensity
18,CGCGCACGCTGTGGTTGCGCACATACGCACACATACACATACACACATACACATACGCAC,11.2 log fluorescence intensity
